From publication PMC4336329 (PLoS ONE, 2015)
About 2,200 (0.71%) of roughly 310,000 compounds showed an effect of 50% or more. Effects have a minus sign here. Only a selection was taken, and strong results are over-represented in it overall.

target: human ether-à-go-go-related gene (hERG) potassium channel (human, UniProt Q12809); assay: primary screen, population patch clamp on CHO cells stably expressing hERG; higher = less effect of the substance
Sequence (Q12809 whole entry, looked up): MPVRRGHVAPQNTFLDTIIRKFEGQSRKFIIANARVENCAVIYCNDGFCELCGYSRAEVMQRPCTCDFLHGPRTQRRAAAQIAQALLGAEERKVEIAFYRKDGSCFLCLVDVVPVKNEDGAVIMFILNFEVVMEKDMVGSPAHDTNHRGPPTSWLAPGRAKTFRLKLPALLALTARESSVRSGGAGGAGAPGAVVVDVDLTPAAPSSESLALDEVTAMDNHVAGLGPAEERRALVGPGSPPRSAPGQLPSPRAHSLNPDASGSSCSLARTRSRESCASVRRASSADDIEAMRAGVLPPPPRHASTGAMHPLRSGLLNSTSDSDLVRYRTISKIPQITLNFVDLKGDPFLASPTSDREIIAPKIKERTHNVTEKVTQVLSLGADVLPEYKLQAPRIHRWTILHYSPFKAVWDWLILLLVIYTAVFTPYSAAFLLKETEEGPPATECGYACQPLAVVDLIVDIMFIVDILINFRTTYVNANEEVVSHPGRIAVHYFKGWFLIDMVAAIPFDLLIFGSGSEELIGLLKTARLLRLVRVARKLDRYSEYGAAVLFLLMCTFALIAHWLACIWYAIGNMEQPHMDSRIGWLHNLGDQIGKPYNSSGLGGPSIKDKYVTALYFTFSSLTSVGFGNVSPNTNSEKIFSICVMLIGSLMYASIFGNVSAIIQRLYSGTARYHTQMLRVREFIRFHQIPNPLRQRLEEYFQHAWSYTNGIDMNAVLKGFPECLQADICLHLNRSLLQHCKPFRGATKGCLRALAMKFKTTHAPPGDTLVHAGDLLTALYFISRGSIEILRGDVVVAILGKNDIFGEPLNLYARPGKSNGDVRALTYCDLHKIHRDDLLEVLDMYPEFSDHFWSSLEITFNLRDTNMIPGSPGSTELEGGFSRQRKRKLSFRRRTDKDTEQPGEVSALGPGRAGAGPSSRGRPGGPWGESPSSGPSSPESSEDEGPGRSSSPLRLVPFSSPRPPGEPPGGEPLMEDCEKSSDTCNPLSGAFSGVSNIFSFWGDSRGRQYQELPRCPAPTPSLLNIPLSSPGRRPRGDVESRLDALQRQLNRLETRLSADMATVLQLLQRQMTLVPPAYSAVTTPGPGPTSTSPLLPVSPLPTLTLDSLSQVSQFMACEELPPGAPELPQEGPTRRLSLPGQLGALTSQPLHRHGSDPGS

Row | SMILES | hERG current change (%, negative = inhibition) at 1uM
1 | COC(=O)c1ccc(Nc2cc(C)nc3ccc(C)cc23)cc1.Cl | -9.09%
2 | CCN(CC)CCCNC(=O)COc1ccc2oc3c(c2c1)CCCC3.Cl | 6.07%
3 | Cc1cc(C(=O)CN2CCN(CC(=O)Nc3ccc(F)cc3)CC2)c(C)n1C1CC1 | -72.3%
4 | O=C(O)Cn1c(=O)c2c3c(sc2n(Cc2ccc(Cl)cc2Cl)c1=O)CCCC3 | 6.14%
5 | COC(=O)c1ccc(CSc2nnc(Nc3cccc(OC)c3)s2)o1 | 10.7%
6 | Cl.O=S(=O)(NC1CCN(Cc2ccccc2)CC1)c1ccc2ccccc2c1 | 4.69%
7 | CCOC(=O)c1c(CN(CC)CC)n(C)c2cc(Br)c(O)cc12.Cl | -45%
8 | O=C(C1CCCN(S(=O)(=O)c2ccccc2)C1)N1CCN(c2ccccc2)CC1 (stereo not shown) | -12.7%
9 | COc1ccc(CCNC(=O)/C=C/c2ccc3ccccc3n2)cc1OC | 10.9%
10 | COc1cc2c(cc1OC)[C@H](Cc1ccc(O)cc1)NCC2 | 10.8%
11 | COc1ccc(C(=O)C2CCCN(Cc3cn(C)nc3-c3ccccc3)C2)cc1F (stereo not shown) | -19.1%
12 | COc1ccc(S(=O)(=O)N2CCN(C3CCN(Cc4ccccc4)CC3)CC2)cc1 | -15.6%
13 | COCCN(CCOC)S(=O)(=O)c1ccc(C(=O)NC2CCN(Cc3ccccc3)CC2)cc1.Cl | -1.24%
14 | COc1ccc(N2C(=O)C(Cl)=C(N3CCCC(C)C3)C2=O)cc1 (stereo not shown) | 9.04%
15 | O=[N+]([O-])c1ccc(C(O)CN2CCN(Cc3ccccc3)CC2)cc1 (stereo not shown) | -73%
16 | Cc1cc(C)c2cc(C#N)c(SCC(=O)NCC3CCCO3)nc2c1 (stereo not shown) | -2.04%
17 | CC(=O)c1ccc(NS(=O)(=O)c2ccc3c(c2)N(C)CCO3)cc1 | 1.5%
18 | Cc1ccc(C(O)CN2C3=NCCN3c3ccccc32)cc1.Cl (stereo not shown) | -40.9%
19 | CCOc1cc(/C=N/NC(=O)c2cccnc2)ccc1OCC(N)=O | 10.8%
20 | CC(=O)NC1CC2CCCC(C1)N2Cc1ccc(C)cc1 (stereo not shown) | -10.4%
21 | O=C1N/C(=N/N=C/c2ccc(O)cc2)SC1Cc1ccccc1 (stereo not shown) | -0.776%
22 | COc1ccccc1Oc1ccc2c(c1)C(=O)N(c1ccc(Br)c3cccnc13)C2=O | 1.75%

Row | SMILES | hERG current change (%, negative = inhibition) at 1uM
23 | CSc1ccc(S(=O)(=O)N2CCC(C(=O)Nc3ccccc3C(F)(F)F)CC2)cc1 | 11.7%
24 | CCOc1ccc(CN2CCN(Cc3cnc(-c4ccccc4)s3)CC2CCO)cc1 (stereo not shown) | -90.1%
25 | Cc1cccn2c(=O)c3cc(C(=O)NCCCOC(C)C)sc3nc12 | 9.15%
26 | Cc1ccc(Cn2c(=N)c(C(=O)NC3CCCC3)cc3c(=O)n4ccccc4nc32)cc1 | -73.4%
27 | c1coc(-c2nnc(SCc3cn4ccccc4n3)o2)c1 | -2.53%
28 | COc1ccc(CN2CCNC(=O)C2CC(=O)N(C)Cc2nccs2)c(OC)c1 (stereo not shown) | 13.1%
29 | c1ccc(C(c2nnnn2Cc2ccco2)N2CCN(c3nc4ccccc4s3)CC2)cc1 (stereo not shown) | 8.1%
30 | Cn1nc(C(F)(F)F)cc1C(=O)O | 17.3%
31 | CCOC(=O)C(C)(C)N(Cc1ccc(Cl)cc1)S(=O)(=O)c1ccc(Cl)c([N+](=O)[O-])c1 | 13.2%
32 | Cc1ccc2c(c1)NC(=O)C(CC(=O)NCCCN1CCc3ccccc3C1)O2 (stereo not shown) | -58.5%
33 | CN1CCN(CC(O)COc2ccc(OCC(O)CN3CCN(C)CC3)cc2)CC1 (stereo not shown) | 10.2%
34 | Cc1ccc(-n2nnnc2SCc2ccc(C(=O)O)cc2)cc1C | -80.9%
35 | Cc1ccccc1C(=O)Nc1ccnn1C1CCN(Cc2ccccn2)CC1 | -14.6%
36 | C=CCN1C(=O)NC(=O)C(CCc2ccncc2)(CCc2ccncc2)C1=O | -12.3%
37 | CCn1c(-c2cc(-c3ccc(C)c(C)c3)nc3ccccc23)n[nH]c1=S | 16.2%
38 | CCCCn1c(N)c(N(C)C(=O)c2ccc(Br)o2)c(=O)[nH]c1=O | 7.35%
39 | O=C(CCN1CCCCC1)NCC(=O)Nc1ccc(Br)cc1C(=O)c1ccccc1 | -78.1%
40 | CCOC(=O)C1(CCc2ccccc2)CCN(Cc2ccco2)CC1 | -42.7%
41 | Cc1cccc2sc(N(CCCN(C)C)C(=O)c3nc4ccccc4s3)nc12.Cl | 3.73%
42 | CCOC(=O)C1CCN(CC(O)COCc2ccccc2)CC1.O=C(O)C(=O)O (stereo not shown) | 3.28%
43 | O=C(CCOc1ccccc1)Nc1ccnn1C1CCN(CCc2ccccc2)CC1 | -51.4%
44 | O=C(CCN1CCN(C/C=C/c2ccccc2)CC1)Nc1ccccc1F.O=C(O)C(=O)O | -81.2%

Row | SMILES | hERG current change (%, negative = inhibition) at 1uM
45 | COc1ccc(S(=O)(=O)N2CCC(Nc3ccccc3Cl)CC2)cc1 | 28.1%
46 | CCN1CCN(Cc2cc(=O)oc3ccc(C)cc23)CC1 | 11.9%
47 | O=C(Nc1ccccc1N1CCN(C(=O)c2ccc(Cl)cc2)CC1)c1cccnc1 | -77%
48 | COc1ccc(CNC(=O)c2cc3c(=O)n4ccccc4nc3n(Cc3cccnc3)c2=N)cc1 | -32.6%
49 | CCOc1ccc(-n2c(-c3ccc(OC)cc3)c[n+]3c2CCCCC3)cc1.[Br-] | -39.1%
50 | O=C(c1c(F)cccc1F)N1CCN(c2ncccn2)CC1 | 12.5%
51 | O=C(NCC(=O)N(c1ccccc1)C(C(=O)NCC1CCCO1)c1ccccc1)c1ccco1 (stereo not shown) | 13.9%
52 | O=C(CCSc1ccccc1)OCn1nnc2ccccc2c1=O | 13.7%
53 | OCC1(CCCc2ccccc2)CCN(Cc2ccc(F)cc2)CC1 | -25.3%
54 | c1ccc(CSc2nnc(-c3ccco3)n2Cc2ccccc2)cc1 | -6.43%
55 | COc1ccc(CN2CCCC(C(=O)c3cccc(Cl)c3)C2)cc1 (stereo not shown) | -7.39%
56 | Cl.N=c1ccn(Cc2ccccc2Cl)cc1 | 16.8%
57 | CCCN1C2=NCCCN2c2ccccc21.Cl | 7.07%
58 | CCOC(=O)c1c(CN(CC)CC)oc2cc(Br)c(O)cc12 | -59.5%
59 | CCCc1ccc(-c2c(C)sc(N)c2C#N)cc1 | 16.9%
60 | CN1CCN(c2nc(-c3ccc(Cl)c(Cl)c3)nc3ccccc23)CC1 | 9.87%
61 | COc1cccc2sc(NN)nc12 | 0.731%
62 | CCOc1ccc(OCCCC(=O)ON=C(N)c2ccccc2C)cc1 | 2.24%
63 | COc1ccc(O)c(/C=N/NC(=O)CN2CCS(=O)(=O)CC2)c1 | 15.5%
64 | COC(=O)CSc1nnc(-c2ccoc2C)n1-c1ccc(OC)cc1 | 8.81%
65 | COc1ccc(C(CNC(=O)CN2C(=O)NC3(CCCC3)C2=O)N(C)C)cc1 (stereo not shown) | 13.2%
66 | CCOC(=O)c1cnc2c(C)cccc2c1NCc1ccco1 | -45.3%

Row | SMILES | hERG current change (%, negative = inhibition) at 1uM
67 | N[C@@H]1CONC1=O | 18.7%
68 | CCCc1nc2c(o1)CC(CC(C)SCC)CC2=O (stereo not shown) | -11.3%
69 | CCC1C(=O)CC(c2ccccc2)NC1c1ccccc1 (stereo not shown) | 5.67%
70 | CC12CCC(C(=Nc3ccc(N=C4C(=O)C5(C)CCC4C5(C)C)cc3)C1=O)C2(C)C | 8.42%
71 | COc1ccc(NC(=O)CN2CCN(CC(=O)Nc3ccc(OC)cc3)CC2)cc1 | -85.6%
72 | COc1cc2c3nnc(-c4ccc(F)cc4)c-3cn(Cc3ccc(F)cc3)c2cc1OC | -5.13%
73 | COc1ccccc1CNC(=O)C1(c2ccc(Cl)cc2)CC1 | 0.547%
74 | CC(=O)Nc1cccc(N2CCCC2=O)c1 | 4.99%
75 | Brc1ccc(CSc2ccc3nnc(-c4ccccn4)n3n2)cc1 | -12.7%
76 | c1nc(NCC2(N3CCOCC3)CCCCC2)c2ccsc2n1 | -54.5%
77 | COc1cccc(/C=C/c2nc3c(cnn3-c3ccccc3)c(=O)[nH]2)c1 | 9.85%
78 | Cc1coc2cc3oc(=O)c(CCC(=O)N4C[C@H]5C[C@@H](C4)c4cccc(=O)n4C5)c(C)c3cc12 | -16.8%
79 | O=C(c1cccs1)N1CCCC(N2CCN(c3ccc(F)cc3)CC2)C1 (stereo not shown) | -52.1%
80 | Clc1cccc(OCCN2CCOCC2)c1.O=C(O)C(=O)O | 5.84%
81 | O=C(NCCCn1ccnc1)/C(=C\c1cccs1)NC(=O)c1cccs1 | -27.6%
82 | CCOc1ccc(CN2CCN(C/C=C/c3ccc(OC)cc3)CC2CCO)cc1 (stereo not shown) | -77.1%
83 | Cc1ccc(-n2c(SCC(=O)NCc3cccs3)nnc2-c2ccoc2C)cc1 | -16.5%
84 | CCc1ccccc1OCCCN1CCCC1.O=C(O)C(=O)O | 3.26%
85 | CCN(CC)CCCN(C(=O)Cn1nnc(-c2ccc(OC)c(OC)c2)n1)C(C(=O)NC(C)(C)C)c1ccc(F)cc1 (stereo not shown) | -25.2%
